Vaccinia pol inh: inhibitors of vaccinia virus processive DNA synthesis (E9 polymerase); AID 493162; in vitro processive DNA synthesis, absorbance read-out; stronger effect = lower value; actives 0.94% (n = 46,000); normalized absorbance, % (no concentration beside the values); in the data active means normalized absorbance mostly below about 85%, no sharp cut-off; inactive means mostly above about 86%
Of the large screens only hits and unclear results are named; the others gave an inactive call. Shown is part of a subset that was picked to be rich in hits.

C=C1C(C(=O)NCc2ccco2)C1C(=O)NCc1ccco1 (configuration not stated)	Vaccinia pol inh 56
COc1ccc(NC(=O)CN2C(=O)C3C4C=CC(C4)C3C2=O)cc1 (configuration not stated)	none
O=C1OC(c2ccccc2)OC(=O)C1=C/C=C/c1ccccc1 (configuration not stated)	none
COc1ccc2c(c1)c(OC)[n+](C)c1c3cc4c(cc3ccc21)OCO4	Vaccinia pol inh 77
COc1cccc(/C=C2\SC(=S)N(CCCC(=O)Nc3ccccc3C(F)(F)F)C2=O)c1	none
C=C(NCc1ccco1)c1ccc(Cl)cc1	none
CCOc1ccc2c(c1)C1(C)CC(C)(C)N2C(=O)N1c1ccc(Cl)c(Cl)c1 (configuration not stated)	none
COc1ccc(S(=O)(=O)N2CCN=C2SC)cc1	none
CCOc1cc(/C=C2/SC(=S)NC2=O)cc(Br)c1O	Vaccinia pol inh 69
CN(C)/N=C/c1ccc(OC(=O)c2ccc(Br)cc2)cc1	none
COc1ccc2c(c1)-c1ccccc1S(=O)(=O)N2C	none
COC(=O)c1cccc2[nH]ncc12	none
NS(=O)(=O)c1ccc(N2CCCC2=O)cc1	none
COc1ccc(SCC(=O)NCc2ccc3c(c2)OCO3)cc1	none
Fc1ccc(-c2onc3ccc(-c4ccn[nH]4)cc23)cc1	Vaccinia pol inh 79
CC(C)c1ccc2c(c1)CCC1C(C)(CNC(=O)/C=C/C(=O)O)CCCC21C (configuration not stated)	Vaccinia pol inh 81
Cc1nn(-c2ccccc2)c2sc(C(=O)NC(C)C)cc12	none
Cc1ccc2oc(=O)n(S(C)(=O)=O)c2c1	none
Cc1ccc2c(c1)C1C=CCC1C(c1ccc(N=Cc3ccccc3)cc1)N2 (configuration not stated)	none
COc1ccc(OC)c(/C=C\C(=O)NCC(=O)O)c1	none
Cc1nc2sccn2c1-c1csc(NCc2ccco2)n1	none
O=C1c2ccc(-c3nc4ccccc4c(=O)o3)cc2C(=O)N1CC1CCCO1 (configuration not stated)	none
CCc1ccc(C2C(C(=O)c3ccco3)=C(O)C(=O)N2CC2CCCO2)cc1 (configuration not stated)	none
COc1ccc(N2C(=O)CCC(C(=O)N3CCN(c4ccccc4)CC3)C2c2ccc(F)cc2)cc1 (configuration not stated)	none
COC(=O)C1=C(C)N2[C@@H](C=C1)[C@@](C#N)(C(N)=O)[C@@H](c1ccccc1)[C@@H]2C(=O)OC	none
CC(=O)Oc1c(Sc2ccccc2)c(C)nn1-c1ccccc1	Vaccinia pol inh 77
CCOc1ccc2c(=O)c(-c3ccccc3)coc2c1	none
CCCCC1CCC(c2ccc(C(=O)O)cc2)CC1 (configuration not stated)	Vaccinia pol inh 51.0
CC1SCC(=O)N(CC(=O)Nc2ccc(F)cc2F)C1=O (configuration not stated)	none

Screens as filed in PubChem BioAssay.
